# Screens (PubChem)
# aSyn UTR act: Activators via SNCA 5'UTR binding, MLPCN; alpha-synuclein 5'UTR reporter, activators screen; activity score, % (tested at 7.5 µM), hits read low; AID 1814; 300,000 tested, 7.1% active; in the data active = activity score below about -60%
# * = called active by the depositor. These entries were drawn from the full list.
SMILES,aSyn UTR act
[O-][n+]1c2cc(C(F)(F)F)ccc2c2n1CCN=C2c1ccc(Cl)cc1,-65.1*
COc1ccccc1C1CCN(c2ccc([N+](=O)[O-])c(OC)c2)CC1,-75.1*
Cc1occc1C(=O)N/N=C/c1ccccc1[N+](=O)[O-],-121.0*
Cc1ccc(-n2ncc3c(SCc4cccc(C)c4)ncnc32)cc1,-90.1*
CCc1ccc(NC(=O)CSc2ccccn2)cc1,-74.0*
Cc1ccc(/C=N/n2c(C)nc3ccccc3c2=O)s1,-89.9*
Cc1nc2ccccc2c(=O)n1/N=C/c1ccccc1F,-101.5*
COc1ccc(/C=N/N=C(\N)c2nonc2N)cc1,-111.0*
O=c1c2ccccc2ncn1CCCOc1ccccc1[N+](=O)[O-],-149.7*
CS(=O)(=O)NNC(=O)Cn1nnc(-c2ccc(OCc3ccccc3Cl)cc2)n1,-106.7*
Cc1[nH]c2ccccc2c1C(=O)CSc1nc2ccccc2[nH]1,-100.0*
COc1ccc(NC(=O)CSC2CCCCC2)cc1,-157.7*
CNc1nn(-c2cccc(Cl)c2)nc1N,-97.1*
CC(C)(C)c1ccc(-n2ncc3c2CCCC3NC(=O)c2cnccn2)cc1 (stereo not given),-67.8*
COc1cccc(NC(=O)Nc2ccc3c(c2)CCC3)c1,-130.3*
CC(C)N=C1NN=C(c2cccs2)CS1,-99.9*
CCn1c(O)c(N=NC(=O)c2cccs2)c2ccccc21,-67.3*
S=c1[nH]nc(-c2cc3c(s2)-c2ccccc2CC3)o1,-123.5*
CCN(CC)c1ccc(/C=C/C(=O)C2C(=O)C=C(C)OC2=O)cc1 (stereo not given),-239.9*
O=C(/C=C/c1ccccc1)Nc1cccnc1Cl,-84.1*
O=C1CNC(=S)N1c1nc(-c2ccccc2)cs1,-140.6*
O=[N+]([O-])c1ccc(-n2cc(-c3ccccc3)nn2)cc1,-79.6*
CC(C)(C)CC(=O)Nc1nnc(-c2cccs2)s1,-213.4*
COc1ccc(C(=O)O/N=C(/c2ccccc2)c2ccncc2)cc1,-71.7*
CS/C(N)=N/N=C/c1c(O)ccc2ccccc12,-175.3*
SMILES,aSyn UTR act
O=C(Nc1ccccc1F)c1ccc(CSc2ccccc2)o1,-69.5*
CCN1CCc2nc(NC(=O)c3ccc4c(c3)OCCO4)sc2C1,-82.9*
Cn1cnnc1SCC(=O)c1ccc2c(c1)CCCC2,-71.2*
Nc1ccc(C#Cc2ccc3sc4ccccc4c(=O)c3c2)cc1,-190.1*
Cn1cccc1C(=O)C(=O)Nc1cc(Cl)cc(Cl)c1,-155.4*
Cc1ccc(C)c(OCCn2nnc3ccccc32)c1,-69.8*
COc1ccc(NC(=O)COc2ccc(/C=N/n3c(C)nnc3C)cc2OC)cc1,-90.7*
N#CC(C(=O)C12CC3CC(CC(C3)C1)C2)c1nc2ccccc2[nH]1 (stereo not given),-73.7*
CCc1ccc(/C=C/C(=O)c2cc(Br)ccc(=O)c2O)cc1,72.1
Cc1ccc(COc2ccc(-c3nnco3)cc2)cc1,-118.1*
CCOC(=O)c1cc(C)n(CCc2ccccc2)c1C,-68.8*
O=C(Nc1ccc(Cl)c(Cl)c1)Nc1ccccn1,-177.7*
Cc1ccccc1Cn1cc(NC(=O)c2cc(-c3ccco3)on2)cn1,-76.2*
C/C=C/C(=O)OCC(=O)Nc1nc2ccc(C)cc2s1,-74.3*
O=C(CN(c1ccc(Cl)cc1)S(=O)(=O)c1ccc(Cl)c([N+](=O)[O-])c1)NCCc1ccccc1,105.8
O=C1C(C=NCc2ccco2)=C(O)c2ccccc21,-141.4*
O=C(/C=C/c1ccco1)Nc1ccc(C(=O)N2CCOCC2)cc1,-74.9*
CC(=O)c1cccc(NC(=S)NC(=O)c2cccc(Cl)c2)c1,-159.7*
O=S1(=O)CCN2C=C(Br)C=C(Br)C2=N1,-71.9*
Cc1ccccc1/C(N)=N/OC(=O)/C=C/c1ccccc1,-177.9*
C/C(=N\NC(=O)c1cccc(Cl)c1)C1C(=O)c2ccccc2C1=O,-119.9*
Cc1cccnc1NC(=S)Nc1ncccc1C,-119.5*
O=C(Nc1ccc(-c2cnco2)cc1)c1ccc(F)cc1F,-145.9*
N#Cc1c(NC(=S)NC(=O)c2ccccc2)sc2c1CCC2,-126.5*
CCOc1ccc(N2C(=O)/C(=C/c3ccccc3)N=C2SC)cc1,-89.0*
SMILES,aSyn UTR act
CCN(C(=O)c1ccccc1F)c1nc(-c2ccc(OC)cc2)cs1,-198.9*
Nc1ccccc1-c1nnc(SCc2ccccc2Cl)[nH]c1=O,-68.9*
Cc1ccc(O)c(NC(=O)c2ccc3c(c2)C(=O)N(CC(C)C)C3=O)c1,-112.5*
Clc1ccc(-c2nnc(-c3cccnc3)o2)cc1,-138.5*
Cc1nnc(CN(C)C(=O)c2cc(COc3ccc(F)cc3Cl)on2)o1,-99.6*
O=C(Nc1ccccc1)Nc1nnc(-c2ccccc2)s1,-161.6*
Cc1ccc(SCc2ccc(C(=O)Nc3nccs3)o2)cc1,-78.5*
COc1ccc(Br)cc1/C=C/C(=O)Nc1ccc2ccccc2c1,-91.2*
O=C(Nc1ccc(Cl)cn1)Nc1ccc(Cl)cn1,-77.2*
N/C(=N\OC(=O)c1ccc2c(c1)OCO2)c1ccc(Cl)cc1,-165.0*
Nc1cnc(Nc2ccc(Br)cc2)nc1N,-105.9*
Cc1nn(CCOc2ccccc2)c(=O)n1-c1c(F)cccc1F,-108.4*
O=C(Nc1ccc(CN2CCOCC2)cc1)c1cccs1,-145.2*
O=C(N/N=C/c1cccnc1)c1ccc(NC(=O)C(c2ccccc2)c2ccccc2)cc1,111.3
CCCc1nnc(NC(=O)c2ccc([N+](=O)[O-])cc2)s1,-67.4*
CCCOc1ccc(/C=C/c2c([N+](=O)[O-])c(=O)n(C)c(=O)n2C)cc1,-129.6*
Cc1ccc(C(=O)CC(c2cccs2)S(=O)(=O)c2ccc(C)cc2)cc1 (stereo not given),-117.6*
Cc1cccc(C2NC(=O)c3c(sc(C)c3C)N2)c1O (stereo not given),-86.9*
Cc1ccc(O)c(-c2cc3ccccc3[nH]2)c1,-130.6*
CCc1ccc(NC(=O)c2[nH]c(C)c(C(C)=O)c2C)cc1,-222.9*
COc1ccc(N2CCN(Cc3cc(=O)oc4cc(-c5ccccc5)c(O)cc34)CC2)cc1,73.1
O=C(NCCc1ccccc1)c1cc(-c2ccco2)on1,-321.3*
O=c1cc(-c2cccs2)oc2ccc(Cl)cc12,-177.6*
Nc1[nH]n2c(=O)cc(-c3ccccc3)nc2c1N=Nc1ccccc1,67.6
OCCNC(=S)Nc1ccc2c(c1)OCCO2,-91.4*
SMILES,aSyn UTR act
Fc1ccccc1CSCc1nc2ccccc2[nH]1,-133.3*
Cc1cc(C)nc(NC(=O)c2ccc3c(c2)OCO3)c1,-94.1*
CC(=O)Nc1nc(CCC(C)C)cc2c1c(=O)oc1ccccc12,60.8
CCC(C)Nc1nc(N)c([N+](=O)[O-])c(Nc2cc(OC)ccc2OC)n1 (stereo not given),97.1
Cc1nc(S(=O)(=O)N2CCOCC2)c(C#N)c(C)c1Cl,-99.8*
COc1ccc(C(=O)Nn2c(SCC(=O)NCc3ccco3)nc3ccccc3c2=O)cc1,81.4
O=C(Nc1cccc(-c2cnc3ccccc3n2)c1)c1cccc(NC(=O)c2ccco2)c1,-95.5*
O=C(NC1CCCCC1)c1cc2ccccc2cc1O,-81.2*
Cc1ccc(-n2nnc(-c3cccnc3)n2)cc1,-116.9*
Cc1ccccc1-c1nnc(SCc2ccccc2)o1,-190.7*
CCOc1ccc(NC(=O)c2ccco2)c([N+](=O)[O-])c1,-130.7*
COc1ccc(-c2cc3nc4ccccc4n3c(N)c2C#N)cc1,-128.1*
Cc1c(C(=O)Nc2ccccc2F)sc2nc3n(c(=O)c12)CCC3,-111.2*
CCOc1ccc(-c2nnc(SCC(=O)N3CCOCC3)o2)cc1,-113.3*
